# Compounds with a hit are over-represented: about 2.9% of the library has one in this group of screens.
# SKN-1 inh: suppressors of acrylamide-induced Pgst-4::GFP reporter in worms, primary screen, SKN-1 inhibitor project, whole organism, uHTS, GFP/RFP fluorescence ratio, strain VP596. C. elegans VP596 Pgst-4::GFP/RFP ratio, 24 h. inhibition, % at 21.8 µM. hit rate 0.49% among 360,000;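 active = interference check ratio from 0.5 to 1.5 plus GFP to RFP signal ratio inhibition reaching or exceeding a fixed threshold, cut at about 30% in these data, passing the limit was not always enough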
# PG9 Ab binder: binders of HIV-1 gp120 antibody PG9, primary screen, biochemical, TR-FRET | HIV-1 gp120 / PG9 antibody interaction | TR-FRET gp120-PG9 antibody binding | inhibition, % at 6.7 µM | hit rate 0.43% among 360,000; in the data active = inhibition above about 8.5%
# RAM inhibit: inhibitors of the yeast RAM network, primary screen, dse1pr::URA3 reporter, 5-FOA selection; S. cerevisiae dse1pr::URA3 reporter, 5-FOA growth OD615, 2 d; analog-sensitive cbk1-as2 kinase mutant strain; hit rate 1.8% among 190,000; inhibition, % at 50 µM;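 active = inhibition above a set limit, 3 SD over mean compound inhibition, cut at about 8.4% in these data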;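 also: 0% = DMSO-only wells with no growth and 100% = 10 µM 1-NA-PP1 full growth; inhibition rescues growth on 5-FOA so higher OD means more RAM inhibition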
# EP2 antag: human EP2 receptor antagonists, primary screen, TR-FRET cAMP, C6 glioma cells; C6 glioma cells expressing human EP2; cells stimulated with saturating PGE2; Prostaglandin E2 receptor EP2 subtype (Homo sapiens), P43116; inhibition, % at 25 µM; hit rate 0.52% among 260,000; AID 1422, 2008;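 active = percent inhibition above 40 after rounding to a whole number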;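 also: rat C6 glioma host cells with rolipram phosphodiesterase inhibitor present; the protocol text gives 20 µM as final concentration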
# EP2 modulator: EP2 receptor modulators, cAMP readout, primary screen, cell-based, HTRF cAMP, PGE2 stimulation; EP2-expressing cells, cAMP HTRF FRET, PGE2 co-stimulation; Prostaglandin E2 receptor EP2 subtype (Homo sapiens), P43116; hit rate 0.83% among 260,000; AID 940, 2007; induction, % at 25 µM;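 active = compounds whose cAMP rise, as percent of the full-agonist control response, exceeds 60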;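 also: rat C6 glioma line stably carrying human EP2 under a CMV promoter; the protocol text gives 20 µM as final concentration; 100% = response of wells given 1 µM PGE2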
# Rev-erbA mod: modulators of Rev-erb alpha DNA binding, primary screen, biochemical, FITC-DNA, fluorescence polarization, uHTS; activity, % at 10 µM; hit rate 0.79% among 370,000; Nuclear receptor subfamily 1 group D member 1 (Homo sapiens), P20393; Rev-erbα–FITC-DNA binding, 90 min;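 active = activity above about 14%, limit read from the data; passing the limit was not always enough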;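 also: 0% = DMSO wells with 35 nM protein and 100% = DMSO wells with 750 nM protein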
# Target sequence (P20393 whole entry, looked up): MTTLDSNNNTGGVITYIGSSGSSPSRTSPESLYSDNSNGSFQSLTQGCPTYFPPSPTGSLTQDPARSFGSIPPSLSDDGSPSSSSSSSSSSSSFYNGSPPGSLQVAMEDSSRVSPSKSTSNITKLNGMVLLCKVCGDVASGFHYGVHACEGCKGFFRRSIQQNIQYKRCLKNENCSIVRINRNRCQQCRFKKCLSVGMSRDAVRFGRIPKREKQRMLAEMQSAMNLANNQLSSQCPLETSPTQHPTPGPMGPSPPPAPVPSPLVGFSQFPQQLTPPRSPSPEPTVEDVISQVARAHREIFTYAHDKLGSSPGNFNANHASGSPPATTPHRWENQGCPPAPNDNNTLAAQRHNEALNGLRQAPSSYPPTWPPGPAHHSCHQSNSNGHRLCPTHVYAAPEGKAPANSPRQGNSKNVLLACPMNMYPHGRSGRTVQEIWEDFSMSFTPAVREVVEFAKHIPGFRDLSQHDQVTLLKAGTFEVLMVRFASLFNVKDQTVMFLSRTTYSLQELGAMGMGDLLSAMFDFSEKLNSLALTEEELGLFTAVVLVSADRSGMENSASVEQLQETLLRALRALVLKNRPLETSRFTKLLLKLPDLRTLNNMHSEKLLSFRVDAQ
# PG9 bind confirm: binders of anti-gp120 antibody PG9, confirmation, biochemical, TR-FRET | shares compounds with PG9 Ab binder | TR-FRET PG9 antibody binding | inhibition, % at 6.7 µM | hit rate 90% among 1,500 | AID 651571, 2012; in the data active = inhibition above about 9%
# PGV04 Ab binding: binders of control antibody PGV04, counter-screen for PG9 antibody binder project, biochemical, TR-FRET, distinct HIV envelope site; shares compounds with PG9 Ab binder; TR-FRET PGV04 antibody-gp120 binding; inhibition, % at 6.7 µM; hit rate 95% among 1,500; in the data active = inhibition above about 9.5%
# PG9 binder DR: small-molecule binders of antibody PG9, dose response, biochemical, TR-FRET, HIV-1 gp120 antibody | shares compounds with PG9 Ab binder | TR-FRET PG9 antibody-gp120 binding inhibition | IC50, µM | 95 tested, under 10 active | AID 651848, 2012; in the data active = IC50 below about 10 µM
# PGV04 DR counter: binders of control antibody PGV04, dose response, counter-screen for PG9 antibody binder project, biochemical, TR-FRET, distinct HIV envelope site; hit rate 20% among 95; IC50, µM; AID 651937, 2012; TR-FRET binding to control antibody PGV04; shares compounds with PG9 Ab binder
# PG126 binding DR: binders of control antibody PG126, dose response, counter-screen for PG9 antibody binder project, biochemical, TR-FRET, distinct HIV envelope site; AID 651939, 2012; shares compounds with PG9 Ab binder; hit rate 20% among 95; IC50, µM; TR-FRET binding to antibody PG126, counterscreen
# Starred values were filed as active, the others as inactive; i = inactive; . = not tested or not shown. Rule as the data show it, unless noted: active = IC50 below about 9 µM; inactive = the rest.
SMILES,SKN-1 inh,PG9 Ab binder,RAM inhibit,EP2 antag,EP2 modulator,Rev-erbA mod,PG9 bind confirm,PGV04 Ab binding,others
Cc1ccc(-c2c(C(=O)Nc3ccccc3C)c(C)[nH]c(=S)c2C#N)o1,13,15*,8.5*,14,53,5,11*,11*,
Cc1ccc(-n2nc3c(c2NC(=O)c2ccccc2Br)CS(=O)C3)cc1 (stereo not drawn),-2,8.8*,1,10,10,-2,8,15*,
O=C1NC(=S)NC(=O)C1=Cc1cn(CCOc2ccccc2)c2ccccc12,.,.,.,6,-86,.,.,.,
CC1(C)Cc2nc3sc4c(SCC(=O)NCc5ccccc5)ncnc4c3cc2CO1,-6,48*,1,24,63*,-3,86*,88*,
CCc1nnc(NC(=O)CSc2nnc(-c3ccccc3O)n2-c2ccc(C)cc2)s1,-2,11*,8,5,18,8,14*,22*,
CC1(C)Oc2ccc(C(=O)N3CCCC3)cc2N(CC(=O)N2CCCC2)C1=O,.,.,.,9,-42,.,.,.,
COc1ccccc1C(=O)Nc1ccccn1,14,0,2,8,9,5,.,.,
CCN(CC)CCN1C(=O)C(O)=C(C(=O)c2cc3ccccc3o2)C1c1cccnc1 (stereo not drawn),10,24*,1,21,41,4,36*,46*,
COc1cccc2cc(C(=O)C3=C(O)C(=O)N(CCN(C)C)C3c3ccc(Cl)cc3)oc12 (stereo not drawn),4,14*,.,15,18,0,22*,28*,
O=C1C=CC(=O)c2c(O)c(CO)c(CO)c(O)c21,-7,-2,.,.,.,-46,.,.,
Cc1cc(C)c2c(C)nn(-c3ccccc3)c2n1,-7,-2,1,11,36,4,.,.,
CCOC(=O)CSc1nc2cc3c(cc2cc1CC)OCCO3,7,3,0,2,42,11,.,.,
COc1ccccc1Cn1c(=O)sc2ccccc21,.,.,.,7,27,.,.,.,
CN1C(=O)/C(=C/c2ccc(OCc3ccc(F)cc3)cc2)N(C)C1=S,-2,-3,.,.,.,4,.,.,
Cc1ccc(-c2nsc(SCC(=O)NCc3ccc4c(c3)OCO4)n2)cc1,0,16*,4,5,2,1,18*,21*,
N#C/C(=C(/O)COC(=O)COc1cccc(Br)c1)c1nc2ccccc2[nH]1,-6,12*,.,11,-25,7,19*,31*,
Cc1noc(C)c1C(=O)Nc1sc2c(c1C(N)=O)CCC2,12,12*,3,10,-13,6,6,17*,
N/C(=N\c1nc2ccccc2o1)NC(=O)c1ccccc1NC(=O)c1ccccc1,27,11*,5,30,-14,18,11*,19*,
O=C1C(=O)N(CCCN2CCOCC2)C(c2ccc(F)cc2)/C1=C(\O)c1ccc2c(c1)OCCO2 (stereo not drawn),17,9.4*,.,.,.,-4,21*,24*,
COc1ccc(-c2cc3ncc(C#N)c(N)n3n2)cc1,.,.,.,10,6,.,.,.,
COc1cc(C)c(S(=O)(=O)N2CCC(C)CC2)cc1C,.,.,.,7,-16,.,.,.,
CCN(CC)c1ccc(CN2CCc3c(nc(N4CCCC(C)C4)[nH]c3=O)C2)cc1 (stereo not drawn),.,.,.,5,-4,.,.,.,
CC(OC(=O)c1oc2ccccc2c1CSC1CCCCC1)C(=O)NC(N)=O (stereo not drawn),14,0,1,5,42,0,.,.,
CCn1c(SCC(=O)N2CCCC2)nnc1-c1ccco1,6,-1,.,.,.,-5,.,.,
Cc1nn(Cc2ccccc2)c(C)c1CCC(=O)N1CCn2c(nnc2C2CC2)C1,.,.,.,2,2,.,.,.,
SMILES,SKN-1 inh,PG9 Ab binder,RAM inhibit,EP2 antag,EP2 modulator,Rev-erbA mod,PG9 bind confirm,PGV04 Ab binding,others
Cn1nnc(NC(=O)COc2ccc(Cl)cc2)n1,.,.,.,11,-5,.,.,.,
COc1ccccc1NS(=O)(=O)c1cccc(NC(=O)c2[nH]c(C)c(C(C)=O)c2C)c1,0,12*,.,4,-25,1,21*,19*,PG9 binder DR=>67;PGV04 DR counter=>67;PG126 binding DR=>67
CC[C@@H](Cn1nc(-c2cccs2)ccc1=O)NC(=O)Cc1nonc1C,.,.,.,4,8,.,.,.,
CCOC(=O)N1CCC(NC(=O)c2ccc3c(c2)N(Cc2ccc(F)cc2)CCS3)CC1,12,2,6,6,7,5,.,.,
O=C(C1=C(O)C(=O)N(CCc2ccccc2)C1c1ccncc1)c1cc2ccccc2o1 (stereo not drawn),-3,19*,1,28,29,-5,30*,40*,
CCC(=O)c1ccc(OCC(=O)c2ccc3c(c2)NC(=O)CO3)cc1,6,16*,.,8,14,15,38*,38*,PG9 binder DR=>67;PGV04 DR counter=i;PG126 binding DR=i
COC(=O)c1ccc(NC(=O)c2ccc(NC(=O)c3ccco3)cc2)cc1,13,19*,.,.,.,3,17*,11*,PG9 binder DR=i;PGV04 DR counter=>67;PG126 binding DR=>67
Cc1cc2c(s1)c1cnn(Cc3ccc(F)cc3F)c(=O)c1n2C,.,.,.,.,.,18,.,.,
O=C(Cn1cnc2ccccc2c1=O)Nc1nc2ccccc2s1,-6,18*,6,13,-5,3,21*,28*,
OC[C@H]1O[C@@H](Oc2ccc3cc(Br)ccc3c2)[C@H](O)[C@@H](O)[C@H]1O,9,11*,.,.,.,-2,17*,24*,
CCOC(=O)c1c(NC(=O)CN2C(=O)NC3(CCCCC3)C2=O)sc(C)c1-c1ccc(C)cc1,-1,-1,2,9,57,12,.,.,
Cc1ccc(N2CCCC2=O)cc1S(=O)(=O)NC(c1ccccc1)c1ccccc1,.,.,.,6,-25,.,.,.,

# Assay outcomes: PubChem BioAssay, several laboratories
